Source: PubChem
LGR2 inh = blocks bursicon-induced cAMP signaling via Drosophila LGR2. inhibition, % at 9.99 µM. hit rate 0.35% among 380,000. HEK293 LGR2, CRE-luciferase, bursicon-stimulated, 4 h;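 active = drop in luminescence signal, shown as inhibition above about 50% in the replicate tests, limit read from the data, passing the limit was not always enough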;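 also: agonist challenge used bursicon conditioned medium at about half maximal strength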
KKLEB tox = CF airway cell cytotoxicity counter-screen. KKLEB CF airway cells viability, ATPlite luminescence, overnight; active compounds read low; cells stimulated with P. aeruginosa culture filtrate. AID 602141. hit rate 0.36% among 360,000. activity change (cytotoxicity), % at 5 µM;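 active = corrected activity change at or below -50% at 5 µM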
Peg3 promoter = reduces Peg3 promoter-driven luciferase expression in HeLa; inhibition, % at 20 µM; AID 588405; hit rate 1.7% among 360,000; HeLa PEG-Prom luciferase reporter, luminescence, overnight;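 active = inhibition of at least 50% at 20 µM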
Mdm2-MdmX inh = disrupts the human Mdm2-MdmX interaction; O15151+Q00987; AID 485346; SaOS-2 split-luciferase Mdm2/MdmX complementation, luminescence; inhibition, % at 8 µM; hit rate 3% among 330,000;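 active = inhibition of at least 50% at 8 µM in the primary screen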
Target sequence (O15151 whole entry, looked up): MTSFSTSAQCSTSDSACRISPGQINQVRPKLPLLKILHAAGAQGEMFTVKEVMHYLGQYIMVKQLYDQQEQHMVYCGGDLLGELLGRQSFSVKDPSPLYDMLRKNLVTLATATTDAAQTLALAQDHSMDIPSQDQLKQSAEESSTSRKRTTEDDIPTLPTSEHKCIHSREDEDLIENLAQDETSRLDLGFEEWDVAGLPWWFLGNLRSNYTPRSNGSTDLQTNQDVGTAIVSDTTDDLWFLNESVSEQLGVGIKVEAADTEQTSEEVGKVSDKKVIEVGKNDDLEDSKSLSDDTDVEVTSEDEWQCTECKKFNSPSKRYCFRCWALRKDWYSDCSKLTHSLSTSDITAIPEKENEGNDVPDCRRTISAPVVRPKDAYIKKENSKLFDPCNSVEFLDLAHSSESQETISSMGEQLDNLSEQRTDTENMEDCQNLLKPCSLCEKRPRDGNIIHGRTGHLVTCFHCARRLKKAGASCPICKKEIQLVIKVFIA
Target sequence (Q00987 whole entry, looked up): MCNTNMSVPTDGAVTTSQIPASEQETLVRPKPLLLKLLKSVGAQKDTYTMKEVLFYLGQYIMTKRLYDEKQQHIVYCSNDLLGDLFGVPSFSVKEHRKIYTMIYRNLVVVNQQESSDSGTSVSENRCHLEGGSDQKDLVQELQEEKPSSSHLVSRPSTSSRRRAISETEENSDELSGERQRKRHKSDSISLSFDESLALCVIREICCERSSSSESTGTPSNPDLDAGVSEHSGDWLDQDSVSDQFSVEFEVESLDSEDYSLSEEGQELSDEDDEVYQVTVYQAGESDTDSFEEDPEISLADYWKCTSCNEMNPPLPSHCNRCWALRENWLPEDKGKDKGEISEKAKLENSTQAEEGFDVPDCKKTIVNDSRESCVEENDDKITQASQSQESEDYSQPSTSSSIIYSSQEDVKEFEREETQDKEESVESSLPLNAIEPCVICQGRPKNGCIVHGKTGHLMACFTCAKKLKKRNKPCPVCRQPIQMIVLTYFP
HSP90 refold inh = inhibitors of HSP90 luciferase refolding in rabbit reticulocyte lysate | luciferase refolding luminescence, 3 h | inhibition, % at 5.6 µM | hit rate 0.91% among 290,000 | AID 1789;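 active = inhibition above the screen-wide mean plus 3 SD, computed separately per campaign, cut at about 16% in these data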;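 also: 0% = DMSO wells and 100% = 60 µM geldanamycin wells; inhibitors lower the luminescence because luciferase stays unfolded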
CF NFkB block = inhibitors of cystic fibrosis induced NF-kB | KKLEB NF-kB-GFP reporter, PAF-induced, GFP fluorescence overnight | inhibition, % at 5 µM | hit rate 0.86% among 360,000;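 active = at least 50% inhibition at 5 µM, scaled per plate between neutral and stimulator controls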;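 also: PAF is a Pseudomonas aeruginosa culture filtrate used as stimulus; plate controls were PAF-stimulated DMSO wells for no effect and unstimulated DMSO wells for full effect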
Mdm2-MdmX conf = human Mdm2/MdmX binding inhibition, confirmed. shares compounds with Mdm2-MdmX inh. luminescent assay. inhibition, % at 8 µM. hit rate 55% among 10,000. AID 489028; in the data active = inhibition above about 40%
FLuc counter = full-length luciferase inhibition in Mdm2/MdmX counter-screen; shares compounds with Mdm2-MdmX inh; AID 504607; inhibition, % at 8 µM; hit rate 77% among 6,200; SaOS-2 full-length luciferase counterscreen, luminescence;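 active = mean inhibition at 8 µM reaching about 37%, which flags the compound as non-specific, limit read from the data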;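 also: p53-null SaOS-2 cells with luciferase driven by a doxycycline-inducible promoter; compound on cells about two nights before reading with doxycycline added after day one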
Active calls of the source: *; x = no result shown. This is a sample that favours compounds with a hit; in the whole collection about 3.6% have one here.

SMILES	LGR2 inh	KKLEB tox	Peg3 promoter	Mdm2-MdmX inh	HSP90 refold inh	CF NFkB block	Mdm2-MdmX conf	FLuc counter
C[C@H](CO)N1C[C@H](C)[C@H](CN(C)C)Oc2ccc(NC(=O)C3CC3)cc2C1=O	7	x	x	x	x	x	x	x
Cc1n[nH]c(=O)n1-c1ccc(C(C)(C)C)cc1	x	5	-9	-22	-1	14	x	x
Cc1cccc(NC(=S)/N=C(\N)Nc2nc(C)c3ccc(C)cc3n2)c1	10	-4	1	59*	11	-21	37	54*
O=C(NC12CC3CC(CC(C3)C1)C2)c1ccc(-c2ccc(Cl)cc2)o1	-46	-13	-326	-18	9	-3	x	x
N/C(=N\c1nc2ccccc2o1)NC(=O)c1cccc(Cl)c1	-7	17	-24	51*	2	-43	17	x
COc1ccccc1-c1cc(C(F)(F)F)c(C#N)c(=O)[nH]1	-1	-1	-1	-6	1	7	x	x
CCc1ccc(NC(=S)/N=C(\N)Nc2nc(C)c3cc(CC)ccc3n2)cc1	-18	-17	15	63*	1	10	60*	60*
O=c1cc(N2CCN(c3cccc(Cl)c3)CC2)[nH]c(=O)n1C1CCCCC1	x	-22	38	84*	5	31	72*	40*
COc1ccc(C#Cc2ccc([C@H]3[C@@H](CO)N4CCCCN(Cc5ccncc5)C[C@H]34)cc2)cc1	-44	x	x	x	x	x	x	x
CC(=O)Nc1nc2ccccc2n1Cc1ccccc1C	x	-3	28	79*	2	-14	59*	71*
Cc1cc(NC(=O)CSc2nc(-c3ccco3)cc(C(F)(F)F)n2)n(-c2ccccc2)n1	x	-6	16	54*	-2	5	56*	54*
C[C@@H]1CN([C@@H](C)CO)C(=O)c2cccc(N(C)C)c2O[C@@H]1CN(C)Cc1ccc(Oc2ccccc2)cc1	-26	x	x	x	x	x	x	x
COC(=O)c1ccc(Cl)c(NS(=O)(=O)c2ccc3c(c2)OCCO3)c1	x	-2	16	53*	2	6	47*	55*
N/C(=N\OC(=O)c1cccc2ccccc12)c1ccncc1	-34	-7	-166	51*	-6	-9	-5	x
CCCCNC(=O)c1sc(=S)n2c1[nH]c(=O)c1ccc(C(=O)NCCc3ccc(OC)c(OC)c3)cc12	x	4	-1	23	-2	26	x	x
CCN1C(=O)c2cccc3c(NC(=O)c4ccc5c(c4)OCCO5)ccc1c23	x	-16	-15	51*	6	-9	4	x
COc1cccc(NC(=O)N2CC(=O)N3[C@H](C2)[C@@H](c2ccc(C#CC4CCCCC4)cc2)[C@@H]3CO)c1	8	x	x	x	x	x	x	x
O=C(N[C@H]1C=C[C@@H](CC(=O)N2CCCCC2)O[C@H]1CO)c1ccc2c(c1)OCO2	-3	x	x	x	x	x	x	x
CCOc1ccc(S(N)(=O)=O)cc1-c1nc2c(C(C)(C)C)nn(C)c2c(=O)[nH]1	-6	-7	8	13	7	-2	x	x
Cc1ccc2[nH]c(-c3cccc(F)c3)cc(=O)c2c1	-38	-1	-183	58*	-2	40	71*	95*
Cn1cc(C(=O)c2ccc(Cl)cc2Cl)cc1C(=O)N/N=C(\N)COc1ccc(Cl)cc1Cl	x	0	45	67*	5	-4	41*	40*
CCCCCc1cc(=O)oc2c(C(CCN(CC)CC)c3ccc(OC)cc3)c(OC)cc(OC)c12 (stereo unspecified)	x	-8	101*	100*	x	3	34	51*
O=C(Nc1ccc2ccccc2c1)c1ccccc1Cl	-7	9	-277	x	x	-51	x	x
COc1ccccc1-c1cnc2c(c1)C(=O)N([C@@H](C)CO)C[C@@H](C)[C@H](CN(C)Cc1ccncc1)O2	-10	x	x	x	x	x	x	x
C/C(=N\NC(=O)C1(C)CC1(Br)Br)c1cccc(NC(=O)c2ccc(C)o2)c1 (stereo unspecified)	2	0	62*	61*	-5	7	22	x
SMILES	LGR2 inh	KKLEB tox	Peg3 promoter	Mdm2-MdmX inh	HSP90 refold inh	CF NFkB block	Mdm2-MdmX conf	FLuc counter
O=C(CC(F)(F)F)N1C[C@H]2[C@@H](c3ccccc31)[C@@H](CO)N2C(=O)Cc1cccnc1	-43	x	x	x	x	x	x	x
COc1cc2nc(N3CCN(c4cc(C)ccc4C)CC3)nc(N)c2cc1OC	41	-47	102*	95*	-2	3	86*	51*
CC1(NC(=O)CC(c2ccccc2)(c2ccccc2)c2ccccc2)CCN(CCCc2ccccc2)C1=O (stereo unspecified)	33	-5	43	76*	x	8	23	x
Cc1cc2cc(CN(CC3CCCO3)C(=S)Nc3ccccc3)c(=O)[nH]c2cc1C (stereo unspecified)	-14	-5	37	67*	-5	4	56*	59*
CCCCn1c(CCC)nc([N+](=O)[O-])c1Sc1ccc(Cl)cn1	x	-13	20	63*	-4	14	18	x
CCOC(=O)N1CCN(C(=O)c2cc(-c3ccncc3)nc3ccccc23)CC1	-2	-12	8	57*	x	-5	66*	55*
Cc1ccn2c(NC3CCCCC3)c(-c3cccc(SC4CCCCC4)c3)nc2c1	-3	-35	34	91*	x	45	0	x
Cc1cc(C)cc(N2Cc3ccccc3C2)c1	4	12	1	10	2	-7	x	x
CC(C)c1ccc(N2C(=O)CC(Sc3nc4ccccc4o3)C2=O)cc1 (stereo unspecified)	x	-7	9	100*	-7	2	29	x
COc1ccc(O)c(/C=N/Nc2nc(Nc3ccccc3)nc(-n3nc(C)cc3C)n2)c1	x	6	22	75*	6	74*	44*	84*
CN1CCN(C(c2ccc(Cl)cc2)c2cc(Cl)c3cccnc3c2O)CC1 (stereo unspecified)	34	-42	65*	73*	11	38	72*	38*
COc1ccc(C2C(C#N)=C(C)NC3=C2C(=O)c2ccccc23)cc1 (stereo unspecified)	1	4	20	19	0	-34	x	x
CCc1ccc(C(=O)C(C)OC(=O)Cc2n[nH]c(=O)c3ccccc23)cc1 (stereo unspecified)	14	-15	27	59*	1	8	74*	58*
CCC(=O)N1C[C@@H](O)COC[C@@H]2O[C@H](CC(=O)N3CCCCC3)CC[C@H]21	-10	x	x	x	x	x	x	x
